Results filed as inconclusive are left out. Activity calls are given as the source filed them. Unless noted, calls follow the shape of the dose curve; as a rule, active = well fitted curve in the direction sought with a large enough effect in the repeat runs; inconclusive = weak or mixed curves; inactive = no such curve, though single readings can be large; an effect the other way counts as inactive or inconclusive.
Experiments:
[1] = qHTS assay to identify aromatase inhibitors - cell viability counter screen (AID 743084);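 also: cells stimulated with testosterone during compound exposure; nearly all actives have a fitted effect of over 55% in size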
[2] = biological target: Aryl hydrocarbon receptor (Homo sapiens) (UniProt P35869); test: qHTS assay to identify small molecule that activate the aryl hydrocarbon receptor (AhR) signaling pathway (AID 743085);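 also: HG2L7.5c1 human HepG2 liver cells with stably integrated DRE-driven firefly reporter; series mostly up to about 70 µM; nearly all actives have a fitted effect of over 15% in size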
Chain of Aryl hydrocarbon receptor (Homo sapiens) (P35869 whole entry, looked up): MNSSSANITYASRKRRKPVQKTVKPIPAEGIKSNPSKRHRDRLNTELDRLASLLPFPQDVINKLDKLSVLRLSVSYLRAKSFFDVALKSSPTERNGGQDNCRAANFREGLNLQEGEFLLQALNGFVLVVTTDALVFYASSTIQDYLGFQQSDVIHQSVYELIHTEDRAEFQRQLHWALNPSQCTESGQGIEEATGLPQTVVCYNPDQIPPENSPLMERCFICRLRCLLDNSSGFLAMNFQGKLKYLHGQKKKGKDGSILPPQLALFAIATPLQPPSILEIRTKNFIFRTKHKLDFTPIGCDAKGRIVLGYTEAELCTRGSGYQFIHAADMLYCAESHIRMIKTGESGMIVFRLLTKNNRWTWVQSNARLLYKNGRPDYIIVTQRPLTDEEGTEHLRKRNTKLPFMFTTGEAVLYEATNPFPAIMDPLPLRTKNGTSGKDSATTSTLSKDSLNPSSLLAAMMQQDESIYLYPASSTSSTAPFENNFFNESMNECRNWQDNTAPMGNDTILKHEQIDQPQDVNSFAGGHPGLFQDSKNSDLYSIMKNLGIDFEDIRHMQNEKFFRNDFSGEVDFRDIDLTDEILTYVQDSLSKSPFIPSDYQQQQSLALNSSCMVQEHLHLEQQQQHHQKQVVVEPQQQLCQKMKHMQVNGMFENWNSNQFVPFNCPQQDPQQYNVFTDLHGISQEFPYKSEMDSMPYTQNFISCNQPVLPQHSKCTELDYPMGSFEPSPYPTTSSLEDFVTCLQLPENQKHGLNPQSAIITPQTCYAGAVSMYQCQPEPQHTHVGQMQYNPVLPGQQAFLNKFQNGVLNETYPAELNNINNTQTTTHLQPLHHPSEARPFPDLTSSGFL
Method in brief: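 AhR agonist activity is inferred from enhanced light output of a DRE-controlled firefly luciferase reporter in HepG2 cells, measured with ONE-Glo following 24 h treatment at 37C.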

[3] = qHTS assay to identify small molecule that activate the aryl hydrocarbon receptor (AhR) signaling pathway - cell viability counter screen (AID 743086);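 also: HepG2 liver cells carrying the AhR DRE luciferase reporter; series mostly up to about 70 µM; nearly all actives have a fitted effect of over 45% in size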
Method in brief: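 HepG2-AhR-luc (HG2L7.5c1) cells, 4000/well, were preincubated 5 h at 37C, exposed to compound in qHTS format for 24 hr at 37C, then given CellTiter-Fluor for 30 min; viability was read as fluorescence in the reporter wells.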

[4] = biological target: Peroxisome proliferator-activated receptor gamma (Homo sapiens) (UniProt P37231); test: qHTS assay to identify small molecule agonists of the peroxisome proliferator-activated receptor gamma (PPARg) signaling pathway (AID 743094; active = well fitted activation curve with a large enough effect in the signal ratio in the repeat runs, not every such curve was filed as active; the % refers to the signal ratio)
Chain of Peroxisome proliferator-activated receptor gamma (Homo sapiens) (P37231 whole entry, looked up): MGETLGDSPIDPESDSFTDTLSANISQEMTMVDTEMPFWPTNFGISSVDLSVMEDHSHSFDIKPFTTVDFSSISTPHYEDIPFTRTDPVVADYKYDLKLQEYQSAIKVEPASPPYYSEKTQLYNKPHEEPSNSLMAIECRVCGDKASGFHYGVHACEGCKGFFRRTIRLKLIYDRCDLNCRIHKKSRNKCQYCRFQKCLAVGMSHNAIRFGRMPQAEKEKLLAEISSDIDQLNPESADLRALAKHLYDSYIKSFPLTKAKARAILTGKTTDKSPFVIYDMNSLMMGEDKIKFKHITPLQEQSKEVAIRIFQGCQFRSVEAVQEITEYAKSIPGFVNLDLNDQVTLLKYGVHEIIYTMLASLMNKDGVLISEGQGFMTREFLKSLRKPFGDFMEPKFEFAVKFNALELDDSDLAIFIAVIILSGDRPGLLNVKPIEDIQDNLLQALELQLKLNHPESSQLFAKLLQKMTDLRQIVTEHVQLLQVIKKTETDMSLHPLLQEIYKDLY
Method in brief: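 Agonist activity was taken from a beta-lactamase reporter (FRET substrate, 1 h at room temperature) in HEK293H cells carrying a PPARg UAS-bla construct. Compounds in DMSO were incubated 17 h at 37C after a 5 h cell pre-incubation.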

[5] = biological target: Peroxisome proliferator-activated receptor gamma (Homo sapiens) (UniProt P37231); test: qHTS assay to identify small molecule antagonists of the peroxisome proliferator-activated receptor gamma (PPARg) signaling pathway (AID 743191; calls by dose curve; also: series mostly up to about 63 µM; nearly all actives have a fitted effect of over 30% in size)
Method in brief: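 GeneBLAzer PPARg UAS-bla HEK293H cells carrying a UAS-driven beta-lactamase reporter were plated at 3000 cells/well, preincubated 5 h at 37C, then given compound for 17 h at 37C; LiveBLAzer B/G FRET substrate was read after 1 h at room temperature.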

[6] = qHTS assay to identify small molecule antagonists of the peroxisome proliferator-activated receptor gamma (PPARg) signaling pathway - cell viability counter screen (AID 743194); also: nearly all actives have a fitted effect of over 55% in size
Method in brief: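 PPARg-UAS-bla HEK293H cells were plated, rested 5 h at 37 C, then treated with compounds plus rosiglitazone (50 nM final) for 17 h at 37 C; viability was then read by CellTiter-Glo luminescence after 30 min at room temperature.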

[7] = qHTS assay for small molecule agonists of the antioxidant response element (ARE) signaling pathway (AID 743202; active = well fitted activation curve with a large enough effect in the signal ratio in the repeat runs, not every such curve was filed as active; the % refers to the signal ratio)
Method in brief: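 Steps: seed ARE-bla HepG2 cells (2,000/well); incubate 5 h at 37 C; add compounds by pin tool; incubate 16 h at 37 C; add FRET substrate; read fluorescence after 2 h at RT.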

[8] = qHTS assay for small molecule activators of the heat shock response signaling pathway - cell viability counter screen (AID 743209); also: nearly all actives have a fitted effect of over 50% in size
Method in brief: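 Cytotoxicity counter screen run in the same wells as the heat-shock bla reporter assay: HeLa HSE-bla cells, 5 h compound exposure at 37 C, viability read by CellTiter-Glo luminescence.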

[9] = qHTS assay for small molecule activators of the heat shock response signaling pathway (AID 743210; active = well fitted activation curve with a large enough effect in the signal ratio in the repeat runs, with a control signal flat, not every such curve was filed as active; the % refers to the signal ratio;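 also: HeLa cells with beta-lactamase reporter driven by heat shock elements; series mostly up to about 63 µM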)
Method in brief: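 Activation of heat shock element-controlled beta-lactamase expression is measured in HeLa cells by LiveBLAzer FRET fluorescence, with compound exposure lasting 5 h at 37 C and substrate loading 2.5 h at room temperature.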

[10] = qHTS assay to identify small molecule agonists of the peroxisome proliferator-activated receptor delta (PPARd) signaling pathway - cell viability counter screen (AID 743211); also: nearly all actives have a fitted effect of over 55% in size
Method in brief: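 qHTS cell viability: PPARd-bla HEK293H; 17 h cpd, 37C; CellTiter-Glo, luminescence at 30 min RT.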

[11] = qHTS assay to identify small molecule antagonists of the peroxisome proliferator-activated receptor delta (PPARd) signaling pathway - cell viability counter screen (AID 743213); also: nearly all actives have a fitted effect of over 50% in size
Method in brief: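 Viability counter-screen, qHTS format: PPARd-bla HEK293H, L165041 300 nM final, 17 h compound exposure at 37 C, CellTiter-Glo luminescence after 30 min RT.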

[12] = qHTS assay to identify small molecule agonists of the farnesoid-X-receptor (FXR) signaling pathway - cell viability counter screen (AID 743218); also: nearly all actives have a fitted effect of over 45% in size
Method in brief: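 Viability counter screen in the same wells: CellTiter-Glo luminescence, 30 min room-temperature incubation, measured after the beta-lactamase read. Cells were GeneBLAzer FXR-UAS-bla HEK 293T, compound-treated 16 h at 37C.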

[13] = biological target: Bile acid receptor (Homo sapiens) (UniProt Q96RI1); test: qHTS assay to identify small molecule agonists of the farnesoid-X-receptor (FXR) signaling pathway (AID 743220; active = well fitted activation curve with a large enough effect in the signal ratio in the repeat runs, not every such curve was filed as active; the % refers to the signal ratio)
Chain of Bile acid receptor (Homo sapiens) (Q96RI1 whole entry, looked up): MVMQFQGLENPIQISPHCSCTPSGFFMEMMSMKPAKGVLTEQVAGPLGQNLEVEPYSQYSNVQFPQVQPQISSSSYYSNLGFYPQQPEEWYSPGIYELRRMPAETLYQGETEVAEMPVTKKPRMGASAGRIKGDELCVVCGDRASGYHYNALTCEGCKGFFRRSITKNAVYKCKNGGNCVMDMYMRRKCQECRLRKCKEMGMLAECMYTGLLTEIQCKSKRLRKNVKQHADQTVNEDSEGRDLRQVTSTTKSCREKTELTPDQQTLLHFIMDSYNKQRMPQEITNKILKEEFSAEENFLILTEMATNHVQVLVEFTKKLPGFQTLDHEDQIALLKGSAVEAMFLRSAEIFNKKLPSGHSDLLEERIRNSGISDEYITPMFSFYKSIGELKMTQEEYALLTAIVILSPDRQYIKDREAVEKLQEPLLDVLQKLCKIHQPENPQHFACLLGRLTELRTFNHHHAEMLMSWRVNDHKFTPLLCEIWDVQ
Method in brief: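 FXR-UAS-bla HEK 293T cells carrying a UAS-driven beta-lactamase reporter were plated for 5 h at 37C/5% CO2, then exposed to DMSO-dissolved Tox21 10K compounds for 16 h at 37C. A LiveBLAzer B/G FRET substrate was loaded for 2 h at room temperature before fluorescence reading.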

[14] = qHTS assay to identify small molecule antagonists of the farnesoid-X-receptor (FXR) signaling pathway - cell viability counter screen (AID 743221; active = well fitted cell-killing curve with a large enough effect in the repeat runs, not every such curve was filed as active; also: nearly all actives have a fitted effect of over 50% in size)
Method in brief: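 After a 5 h settling period, FXR-bla HEK 293T cells receive compound and chenodeoxycholic acid (50 uM final) and incubate 16 h at 37 C; CellTiter-Glo luminescence, read after 30 min at room temperature, reports cell viability.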

[15] = qHTS assay for small molecule agonists of the antioxidant response element (ARE) signaling pathway - cell viability counter screen (AID 743203; calls by dose curve; also: nearly all actives have a fitted effect of over 55% in size)
Method in brief: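 Viability counter screen: CellTiter-Glo luminescence, read after 30 min at room temperature, in ARE-bla HepG2 wells. Compound exposure lasted 16 h at 37C/5% CO2, following a 5 h pre-incubation of the cells after plating.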

[16] = biological target: Peroxisome proliferator-activated receptor delta (Homo sapiens) (UniProt Q03181); test: qHTS assay to identify small molecule agonists of the peroxisome proliferator-activated receptor delta (PPARd) signaling pathway (AID 743212; calls by dose curve)
Chain of Peroxisome proliferator-activated receptor delta (Homo sapiens) (Q03181 whole entry, looked up): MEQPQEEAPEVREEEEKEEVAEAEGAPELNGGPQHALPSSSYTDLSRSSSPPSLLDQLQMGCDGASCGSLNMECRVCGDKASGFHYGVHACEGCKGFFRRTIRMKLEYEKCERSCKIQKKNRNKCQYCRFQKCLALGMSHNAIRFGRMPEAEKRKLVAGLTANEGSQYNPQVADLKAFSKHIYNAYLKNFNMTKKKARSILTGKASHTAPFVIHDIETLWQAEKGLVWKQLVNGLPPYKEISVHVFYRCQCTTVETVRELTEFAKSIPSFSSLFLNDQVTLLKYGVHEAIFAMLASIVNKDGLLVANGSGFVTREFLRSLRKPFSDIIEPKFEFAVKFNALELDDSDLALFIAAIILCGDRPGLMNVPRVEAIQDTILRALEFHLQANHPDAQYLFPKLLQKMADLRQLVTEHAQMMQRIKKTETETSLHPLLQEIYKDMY
Method in brief: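 Cells expressing a UAS-driven beta-lactamase reporter (PPARd-bla HEK293H) were given test compounds after a 5 h settle and kept at 37 C. Reporter activity was then measured as FRET fluorescence using LiveBLAzer B/G substrate.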

[17] = biological target: Peroxisome proliferator-activated receptor delta (Homo sapiens) (UniProt Q03181); test: qHTS assay to identify small molecule antagonists of the peroxisome proliferator-activated receptor delta (PPARd) signaling pathway (AID 743215; active = well fitted inhibition curve with a large enough effect in the signal ratio in the repeat runs, not every such curve was filed as active; the % refers to the signal ratio;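 also: cells stimulated with agonist L165041 at 300 nM final during compound exposure; series mostly up to about 62 µM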)
Method in brief: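 Agonist L165041 (300 nM final) added with compound to PPARd-bla HEK293H UAS-bla reporter cells; 17 h incubation at 37 C. Read-out: LiveBLAzer FRET substrate, 2 h at room temperature, fluorescence intensity.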

[18] = biological target: Vitamin D3 receptor (Homo sapiens) (UniProt P11473); test: qHTS assay to identify small molecule agonists of the vitamin D receptor (VDR) signaling pathway (AID 743222; calls by dose curve)
Chain of Vitamin D3 receptor (Homo sapiens) (P11473 whole entry, looked up): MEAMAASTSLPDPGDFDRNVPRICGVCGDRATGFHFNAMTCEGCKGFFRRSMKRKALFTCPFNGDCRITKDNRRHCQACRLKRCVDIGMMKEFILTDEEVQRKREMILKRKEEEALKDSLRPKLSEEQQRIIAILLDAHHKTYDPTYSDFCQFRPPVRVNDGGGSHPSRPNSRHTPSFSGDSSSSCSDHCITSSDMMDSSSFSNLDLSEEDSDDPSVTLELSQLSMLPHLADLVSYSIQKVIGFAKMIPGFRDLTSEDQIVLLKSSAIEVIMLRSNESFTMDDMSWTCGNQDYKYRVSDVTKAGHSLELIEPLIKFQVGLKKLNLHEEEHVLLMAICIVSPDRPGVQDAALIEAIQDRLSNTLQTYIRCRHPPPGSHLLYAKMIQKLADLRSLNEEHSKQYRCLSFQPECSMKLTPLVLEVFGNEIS
Method in brief: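 Agonist mode, beta-lactamase reporter: fluorescence from LiveBLAzer B/G FRET substrate (2 h, room temperature) read after 16 h compound treatment at 37 C of VDR-bla cells, which were pre-incubated 4 h after seeding.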

[19] = biological target: Vitamin D3 receptor (Homo sapiens) (UniProt P11473); test: qHTS assay to identify small molecule antagonists of the vitamin D receptor (VDR) signaling pathway (AID 743223; active = well fitted inhibition curve with a large enough effect in the signal ratio in the repeat runs, not every such curve was filed as active; the % refers to the signal ratio)
Method in brief: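 Reporter line VDR-bla; stimulus 1alpha,25-(OH)2 vitamin D3, 3 nM final; compound co-addition, 16 h 37C/5% CO2; LiveBLAzer B/G substrate 2 h RT; fluorescence intensity.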

[20] = biological target: Bile acid receptor (Homo sapiens) (UniProt Q96RI1); test: qHTS assay to identify small molecule antagonists of the farnesoid-X-receptor (FXR) signaling pathway (AID 743217; active = well fitted inhibition curve with a large enough effect in the signal ratio in the repeat runs, not every such curve was filed as active; the % refers to the signal ratio)
Method in brief: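 Antagonist mode: chenodeoxycholic acid at 50 uM final stimulates a UAS-driven beta-lactamase reporter in HEK 293T FXR-bla cells during 16 h, 37C compound exposure. Read-out is FRET substrate fluorescence after 2 h at room temperature.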

Measured: Potency

CC1CCC2CC1C2(C)C (configuration not stated)
not listed: [15] | [16] | [17] | [18] | [19] | [20]
inactive: all other assays above

Cc1ccc2oc(=O)ccc2c1
not listed: [6] | [20]
inactive: all other assays above

CCCCCC1=CCCC1=O
not listed: [16] | [20]
inactive: all other assays above

Cc1cccc(O)c1
not listed: [13] | [15] | [16] | [18] | [19] | [20]
inactive: all other assays above

O=C(O)c1cc(C(=O)O)cc(S(=O)(=O)O)c1
not listed: [20]
inactive: all other assays above

CCCCCC(N)=O
not listed: [13] | [20]
inactive: all other assays above

CCCCCCCC(=O)OC
not listed: [13] | [15] | [20]
inactive: all other assays above

c1c[nH]cn1
not listed: [7] | [13] | [20]
inactive: all other assays above

O=C(O)CC(C(=O)O)C(CC(=O)O)C(=O)O (configuration not stated)
not listed: [15] | [20]
inactive: all other assays above

CC(C)(N)CO
not listed: [16] | [20]
inactive: all other assays above

Cc1cccnc1
not listed: [13] | [16] | [17] | [20]
inactive: all other assays above

CCCCCC/C(C=O)=C\c1ccccc1
not listed: [15] | [16] | [20]
inactive: all other assays above

CCC(O)OC(O)CC (configuration not stated)
not listed: [13] | [16] | [17] | [20]
inactive: all other assays above

C=CCOC(=O)c1ccccc1C(=O)OCC=C
not listed: [16] | [17] | [18] | [19]
inactive: all other assays above

c1ccc2c(c1)ccc1ccccc12
not listed: [16] | [20]
inactive: all other assays above

CCc1cccc(C)c1N
not listed: [13] | [15] | [20]
inactive: all other assays above

Fc1ccc(Br)cc1
not listed: [13] | [16] | [17] | [20]
inactive: all other assays above
